# From PubChem BioAssay AID463173 (ICCB-Longwood Screening Facility, Harvard Medical School, 2010)
# Where “and” joins values, the source holds several entries; their conditions need not be identical. Equal entries are not always repeated. Screen size: about 52,000 compounds; about 4,300 (8.3%) were called active. Cut-off read from the data, not from the text of the source: active = survival mostly below about 52% (no sharp cut-off); inactive = mostly above about 56%. Shown is part of a subset that was picked to be rich in actives. A structure can be active in one record and inactive in another.
# System: DeltatarO mutant
# Experiment: S. aureus survival, RN4220 and DeltatarO strains – OD600, teichoic acid synthesis inhibitors, primary screen (AID 463173)
# Conditions: S. aureus RN4220 wild type/DeltatarO growth, OD600, 18 h, stronger effect = lower value, screened at 18.75 µg/mL (by protocol)
row,SMILES,survival
1,O=C(CSc1nncn2c1cc1occc12)Nc1ccc(F)c(Cl)c1,65% (inactive)
2,CCCCNc1sc(S(=O)(=O)CCC)nc1S(=O)(=O)c1ccc(C)cc1,86% (inactive)
3,CCn1cc(CNC(=O)c2cc(-c3ccc(C)cc3)nc3ccc(Br)cc23)c(C)n1,40% (active)
4,CCc1nn(CC(=O)NCc2ccc(C)cc2)c(=O)c2cc3occc3n12,105% (inactive)
5,CCc1ccc2[nH]c(=O)c(CN(CCO)C(=S)NCc3ccco3)cc2c1,88% (inactive)
6,Cc1ccc(N2CC(NC(=O)CCCc3ccccc3)CC2=O)cc1 (stereo not drawn),66% (inactive)
7,COc1ccc(NC(=O)CSc2nc3ccccc3n2Cc2cccc(OC)c2)cc1,134% (inactive)
8,O=C(CCc1ccccc1)NN1C(=O)c2ccccc2C1=O,61% (inactive)
9,Cc1cc(F)ccc1NC(=O)C1CCN(C(=O)c2cnn(-c3ccccc3)c2-n2cccc2)CC1,80% (inactive)
10,COc1ccccc1NC(=O)c1sc2nc(-c3cc4cc(Cl)ccc4oc3=O)[nH]c(=O)c2c1C,45% (active)
11,CCN1CCN(CCC(=O)Nc2ccc(OC)cc2)CC1,97% (inactive)
12,COc1ccccc1OCC(=O)NCC(c1ccc(Cl)cc1)N1CCCCC1 (stereo not drawn),61% (inactive)
13,Cc1oc(-c2ccccc2F)nc1CS(=O)(=O)CC(=O)N1CCN(c2cccc(C(F)(F)F)c2)CC1,78% (inactive)
14,CNC(=O)C1CCC(Cn2c(=O)c3sccc3n(CC(=O)Nc3ccc(C)c(C)c3)c2=O)CC1 (stereo not drawn),70% (inactive)
15,Cc1ccc(Nc2c(-c3ccccn3)nc3ccc(Br)cn23)cc1,72% (inactive)
16,Cc1ccc2c(c1)C(c1ccccc1)N(C(=O)COc1ccc(Cl)cc1Cl)CC(=O)N2 (stereo not drawn),49% (active)
17,Cc1cn2c(=O)cc(COC(=O)c3ccc(NC(=O)C(C)Oc4ccccc4)cc3)nc2s1 (stereo not drawn),8% (active)
18,CC(C)CCNC(=O)c1cc(-c2ccc(Br)s2)nc2ccccc12,81% (inactive)
19,O=C(NCCc1ccccc1)c1cc(Sc2ccc(F)cc2F)nc2ccccc12,98% (inactive)
20,CCOC(=O)CC(NC(=O)CCc1c(C)nc2cc(-c3ccccc3)nn2c1C)c1ccc(C)cc1 (stereo not drawn),109% (inactive)
21,Cc1ccc(CNC(=O)CSCc2nc(-c3cccc(C)c3)oc2C)cc1,-5% (active)
22,Cc1ccc2c(=O)cc(C(=O)Nc3sc4c(c3C(=O)NCC3CCCO3)CCCC4)oc2c1 (stereo not drawn),71% (inactive)
23,Cc1cc(C)nc(-n2nc(C)c3c2N(C)C(=O)CC3c2ccc(Cl)cc2)n1 (stereo not drawn),73% (inactive)

row,SMILES,survival
1,Cc1cccc(N2CCN(C(=O)Cn3ncc4c3-c3cc(C)ccc3OC4)CC2C)c1 (stereo not drawn),47% (active)
2,CC(C)(C)n1nnnc1CN1CCC(NC(=O)Nc2ccc(F)cc2)CC1,102% (inactive)
3,CCN1CC=C2C(C1)C(c1ccc(Cl)s1)C(C#N)=C(N)C2(C#N)C#N (stereo not drawn),105% (inactive)
4,COc1ccc2c(c1)CCc1c(C(=O)Nc3c(C)nn(Cc4c(Cl)cccc4Cl)c3C)noc1-2,114% (inactive)
5,CCN1C(=O)C2C(c3ccc(OC)cc3)NC(CC)(C(=O)OC)C2C1=O (stereo not drawn),56% (inactive)
6,CCCCNc1nc(Oc2ccc(OCCC)nn2)nc(N(C)C)n1,84% (inactive)
7,Cc1ccc(C2=CC(c3c(F)cccc3Cl)n3ncnc3N2)cc1C (stereo not drawn),64% (inactive)
8,O=C1CN(C(=O)c2ccc(Cl)cc2Cl)C(c2ccc(F)cc2)c2cc(F)ccc2N1 (stereo not drawn),65% (inactive)
9,O=C(CNS(=O)(=O)c1cccs1)N1CCN(c2ccccc2F)CC1,51% (inactive)
10,CCOCCn1ccc2c(OCC(=O)Nc3cc(C)cc(C)c3)cccc2c1=O,83% (inactive)
11,CN(C)c1ccc(NC(=O)Cn2nnc3sc4c(c3c2=O)CCC(C(C)(C)C)C4)cc1 (stereo not drawn),79% (inactive)
12,COc1ccccc1NC(=O)N1c2ccccc2Sc2ccccc21,-6% (active)
13,CCOC(=O)c1cc(=O)n2[nH]c(-c3ccc(Br)cc3)cc2n1,93% (inactive)
14,Cc1ccc(Cl)cc1N1CCN(C(=O)c2ccc3nc(N4CCC(C)CC4)sc3c2)CC1,29% (active)
15,COc1ccc(NS(=O)(=O)c2ccc3c(c2)[C@H]2C=CC[C@H]2[C@@H](c2ccc(C(=O)O)cc2)N3)cc1,72% (inactive)
16,Nc1ccc2oc(-c3ccccc3Br)nc2c1,87% (inactive) and 39% (active)
17,CC(=O)c1ccc(NC(=O)C2CCC(CNS(=O)(=O)c3ccc4c(c3)CCCC(=O)N4)CC2)cc1 (stereo not drawn),73% (inactive)
18,CCOC(=O)c1cnc2cc(-c3ccc(Cl)cc3)nn2c1-c1ccccc1,68% (inactive)
19,COc1cccc(NC(=O)CCc2nc3c(C)nn(-c4ccc(C)cc4)c3n(C)c2=O)c1,81% (inactive)
20,Cc1cc(N2CCCC2)nc(SCC(=O)c2ccccc2)n1,77% (inactive)
21,Cn1nc(-c2ccccc2F)c2cc(C(=O)NCc3ccc(Cl)cc3)sc21,87% (inactive)
22,Cn1c(COc2ccccc2Br)nc2ccccc21,92% (inactive)
23,CCc1ccccc1NC(=O)Cn1c(=O)ccc2cc(S(=O)(=O)N3CCCC3)ccc21,46% (active)

row,SMILES,survival
1,COc1ccc2c(c1)CC(C(=O)Nc1ccc(OC)cc1OC)CO2 (stereo not drawn),89% (inactive)
2,CCCN(CCC)S(=O)(=O)c1ccc(C)cc1,97% (inactive)
3,COc1ccc(/C=C(\NC(=O)c2ccccc2)C(=O)NC2CCCCC2)cc1,86% (inactive)
4,O=S(=O)(Nc1cccc(C(F)(F)F)c1)c1ccc(-c2cnc(C3CC3)o2)cc1,91% (inactive)
5,CCOC(=O)c1[nH]c2ccccc2c1NC(=O)c1ccccc1OCC,68% (inactive)
6,CCN1CCN(c2nc3c(S(=O)(=O)c4ccc(C)cc4)nnn3c3ccsc23)CC1,65% (inactive)
7,O=C(NCc1ccc2c(c1)CCN2C(=O)c1ccccc1)c1cc2ccccc2[nH]1,6% (active)
8,Cc1ccc(C)c(N2CCN(c3nc4ccc(C(=O)c5ccccc5)cc4n4cnnc34)CC2)c1,79% (inactive)
9,CC(=O)c1ccc(S(=O)(=O)Nc2cccc(-c3ccc(N4CCCCC4)nn3)c2)cc1,80% (inactive)
10,COc1ccc(CNC(=O)C(=O)NCC(c2ccco2)S(=O)(=O)c2ccc(C)cc2)cc1 (stereo not drawn),124% (inactive)
11,Cc1ccc(C(C)C)c(OCC(=O)Nc2cccc(NC(=O)c3ccco3)c2)c1,10% (active)
12,COc1cccc(NC(=O)C(=O)NCC(c2cccnc2)N2CCN(c3ccccc3)CC2)c1 (stereo not drawn),97% (inactive)
13,COC(=O)c1sccc1S(=O)(=O)N(CC(=O)Nc1ccc(C)c(F)c1)c1ccc(C)c(C)c1,17% (active)
14,CCOC(=O)c1c(C)[nH]c(C)c1S(=O)(=O)NCC(=O)Nc1cc(C)ccc1OC,60% (inactive)
15,CCn1c(SCC(=O)Nc2ccccc2C(=O)OC)nc2ccsc2c1=O,94% (inactive)
16,Cc1nn(CCC(=O)Nc2cc(F)ccc2F)c(=O)c2nn(-c3ccccc3)c(C)c12,99% (inactive)
17,COc1ccc(C(=O)O)cc1Nc1nc2ccc(C)cc2n2cnnc12,117% (inactive)
18,O=C1CN(C(=O)c2ccccc2)C(c2ccc(F)cc2)c2cc(Br)ccc2N1 (stereo not drawn),60% (inactive)
19,CCOC(=O)c1sc2ccccc2c1S(=O)(=O)Nc1ccc(OC)c(Cl)c1,89% (inactive)
20,COc1ccc(Cn2cc(C(=O)c3ccc(F)cc3)c(=O)c3cc4c(cc32)OCCO4)cc1,66% (inactive)
21,CCC(C)Sc1oc(-c2ccco2)nc1S(=O)(=O)c1ccc(Cl)cc1 (stereo not drawn),49% (active)
22,CC(C)c1ccc(OCc2cc(=O)n3c4c(sc3n2)CCCC4)cc1,73% (inactive)
